This is an account of results in PubChem BioAssay AID720621 (The Scripps Research Institute Molecular Screening Center, 2013).

Structures are written as SMILES. Some of the results follow. Values without a mark were called inactive. The source made the active and inactive calls.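 Rule for the calls: active = inhibition above the mean of test compounds lying between the control limits plus 3 SD of those (cut at about 14% in these data); inactive = the rest.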

In general, inhibition refers to the drop in the measured response relative to a control, in per cent.

The target of the assay is Fibrinogen beta chain (Homo sapiens) (UniProt P02675). Kind of assay: fibrin DD(E) probe displacement, second cyclic peptide – biochemical, fluorescence polarization, human fibrin, counter-screen for fibrin DD(E)-Tn6 binding project, confirmation (AID 720621).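 Note: 0% = median of compound wells and 100% = wells with Aha-Tn7 blocking peptide.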 Conditions: TRITC-Tn6 fluorescence polarization displacement, at 8.3 µM, active compounds read high, 0% = median of compound wells, not DMSO.
Sequence of Fibrinogen beta chain (Homo sapiens) (P02675 whole entry, looked up): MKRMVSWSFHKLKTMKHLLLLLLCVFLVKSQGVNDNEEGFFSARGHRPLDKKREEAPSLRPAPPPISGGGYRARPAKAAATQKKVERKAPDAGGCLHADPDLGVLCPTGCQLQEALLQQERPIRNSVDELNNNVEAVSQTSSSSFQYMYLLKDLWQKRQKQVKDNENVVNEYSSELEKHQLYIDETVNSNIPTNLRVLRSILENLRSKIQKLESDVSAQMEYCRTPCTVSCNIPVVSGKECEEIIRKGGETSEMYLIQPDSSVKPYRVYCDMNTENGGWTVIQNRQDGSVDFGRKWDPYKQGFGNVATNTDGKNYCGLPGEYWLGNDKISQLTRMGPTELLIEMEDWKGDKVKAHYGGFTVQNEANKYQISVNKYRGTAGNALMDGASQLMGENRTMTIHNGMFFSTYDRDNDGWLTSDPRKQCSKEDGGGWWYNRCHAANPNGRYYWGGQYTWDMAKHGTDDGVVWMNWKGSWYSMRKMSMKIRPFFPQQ
As to `CCc1ccccc1NC(=S)Nc1cc(OC)c(NC(=O)C(C)C)cc1OC`, the inhibition was 2.55%. With `CCC1C(=O)NCCN1C(=O)c1ccc2nc(Cc3ccc(OC)cc3)oc2c1` (stereo unspecified) the figure was -2.38%.

With `Cc1ccc(-c2nc(C)sc2CC(=O)O)cc1`, the inhibition is 1.12%. With `Cc1nnsc1S(=O)(=O)Cc1ccccc1Cl` the figure was -7.19%; with `COc1ccc(N2C(=O)NC(NS(=O)(=O)c3ccc(Cl)cc3)(C(F)(F)F)C2=O)cc1` (stereo unspecified), 9.3%; with `CCc1cc(-c2nnc(SCC(=O)NC3CC3)n2C)cs1`, 0.11%. On to `O=c1[nH]n(-c2ccc([N+](=O)[O-])cc2)c(=O)c2ccccc12`, for which the inhibition is -1.25%. Regarding `Oc1ccc(N=Cc2sc3ccccc3c2Cl)cc1`, the inhibition was -3.72%. In the case of `CCOCC(=O)NCc1ccc2c(c1)cc(C)n2C` it was 3.45%; in that of `Cc1cc2cc(CNC(=O)c3ccc(S(=O)(=O)N4CCOCC4)cc3)ccc2[nH]1`, -5.66%. For the molecule `O=C(NCCNc1ccccc1[N+](=O)[O-])c1ccccc1F`, the inhibition is 1.36%.

Turning to `COc1ccc(Nc2nc(-c3cccnc3)nc3ccccc23)cn1`, the inhibition is 1.38%. With `COc1cc(NC(=O)c2ccc(CNc3c(N4CCCC4)c(=O)c3=O)cc2)cc(OC)c1OC` the figure was -3.04%. In the case of `Cc1nn(C)cc1N1C(=O)c2cccc3c(N)ccc(c23)C1=O` it was 12.5%. With `Cc1ccc(-c2nn(-c3ccccc3)cc2/C=C/C(=O)Nc2cccc(S(N)(=O)=O)c2)cc1` the figure was 9.5%. For `Cc1ccc(NC(=O)CN2CCc3ccccc3C2)cc1`, the inhibition was -3.5%. `CCOC(=O)N1CCN(Cc2nc(N)nc(Nc3ccc(C)cc3)n2)CC1`: the inhibition is -2.92%. `CONc1nc2nonc2nc1NOC`: the inhibition is 0.1%. On to `Cc1cc2ccccc2n1CCNC(=O)COc1ccc2ccccc2c1`, for which the inhibition is 4.66%. In the case of `Cc1cc2nc3c(=O)[nH]c(=O)nc-3n(C[C@H](O)[C@H](O)[C@H](O)CO)c2cc1C` it was 53.3% (active); in that of `COc1ccc(Nc2nc(-c3ccccc3)cs2)cc1`, 3.89%; in that of `O=C(CCl)NNc1cccc(Cl)n1`, -4.59%. With `CN1c2ccc(C=O)c3c(C=O)ccc(c23)N(C)C1(C)C`, the inhibition is 1.94%. `O=C(Nc1cccc(-c2nc3ccccc3[nH]2)c1)c1ccc(C(=O)Nc2cccc(-c3nc4ccccc4[nH]3)c2)cc1`: the inhibition is 4.67%. Regarding `Cc1cc(C)c2nc(NC(=O)C3CCCO3)sc2c1` (stereo unspecified), the inhibition was 9.86%. In the case of `O=c1cc(Cn2nnc(-c3ccc(Cl)cc3)n2)nc2sccn12` it was 0.44%.
